Experimental data as given in PubChem BioAssay (NCATS).
Inconclusive results are not listed. Activity calls are given as the source filed them. Calls come from the whole dose curve; as a rule, active = well fitted cell-killing curve with a large enough effect; inconclusive = small, poorly fitted or top-dose-only effect, or effect the other way; inactive = no such curve, though single readings can be large or run the other way. Peptide text beside a SMILES is read from it.

What was measured:
[1] = Quantitative High-Throughput drug screen in 47 multiple myeloma cell lines against the NCATS MIPE library collection: OCIMY1_PLB cell viability assay (AID 1918979); conditions: OCI-MY1 myeloma viability, CellTiter-Glo ATP, 48 h; series mostly up to 45.8 µM;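 note: 100% = DMSO-only wells and 0% = cell-free media-only wells; nearly all actives have a fitted effect of over 35% in size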
Summary of the method: (§1)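 Readout: median RLU from CellTiter-Glo after 5 min at room temperature. Preceding step was 48 h drug treatment of 500 cells/well at 37 °C, 5% CO2, with DMSO-only and media-only control wells.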

[2] = Quantitative High-Throughput drug screen in 47 multiple myeloma cell lines against the NCATS MIPE library collection: KMS28PE_JCRB cell viability assay (AID 1918983); conditions: KMS28PE multiple myeloma viability, CellTiter-Glo ATP, 48 h; series mostly up to 45.8 µM; note: nearly all actives have a fitted effect of over 35% in size; note: potency is the fitted concentration of half-maximal effect
Summary of the method: as §1

[3] = Quantitative High-Throughput drug screen in 47 multiple myeloma cell lines against the NCATS MIPE library collection: L363_DSMZ cell viability assay (AID 1918984); conditions: L363 myeloma viability, CellTiter-Glo ATP luminescence, 48 h; series mostly up to 45.8 µM; note: nearly all actives have a fitted effect of over 40% in size
Summary of the method: as §1

[4] = Quantitative High-Throughput drug screen in 47 multiple myeloma cell lines against the NCATS MIPE library collection: KMS34_JCRB cell viability assay (AID 1918985); conditions: KMS34 myeloma viability, CellTiter-Glo ATP luminescence, 48 h; series mostly up to 45.8 µM; note: nearly all actives have a fitted effect of over 40% in size; note: potency is the fitted concentration of half-maximal effect
Summary of the method: as §1

[5] = Quantitative High-Throughput drug screen in 47 multiple myeloma cell lines against the NCATS MIPE library collection: OCIMY7_PLB cell viability assay (AID 1918987); conditions: OCI-MY7 myeloma viability, CellTiter-Glo ATP, 48 h; series mostly up to 45.8 µM; note: nearly all actives have a fitted effect of over 65% in size; note: potency is the fitted concentration of half-maximal effect
Summary of the method: as §1

[6] = Quantitative High-Throughput drug screen in 47 multiple myeloma cell lines against the NCATS MIPE library collection: SKMM1_PLB cell viability assay (AID 1919863); conditions: SKMM1 myeloma viability, CellTiter-Glo ATP, 48 h; viability: hits give low values; note: nearly all actives have a fitted effect of over 35% in size; note: potency is the fitted concentration of half-maximal effect
Summary of the method: as §1

[7] = Quantitative High-Throughput drug screen in 47 multiple myeloma cell lines against the NCATS MIPE library collection: XG1_PLB cell viability assay (AID 1919866); conditions: CellTiter-Glo ATP, 48 h; series mostly up to 45.8 µM; note: nearly all actives have a fitted effect of over 35% in size; note: potency is the fitted concentration of half-maximal effect
Summary of the method: as §1

[8] = Quantitative High-Throughput drug screen in 47 multiple myeloma cell lines against the NCATS MIPE library collection: VP6_DJ cell viability assay (AID 1919867); conditions: ATP luminescence, 48 h; series mostly up to 45.8 µM; note: nearly all actives have a fitted effect of over 40% in size; note: potency is the fitted concentration of half-maximal effect
Summary of the method: as §1

[9] = Quantitative High-Throughput drug screen in 47 multiple myeloma cell lines against the NCATS MIPE library collection: UTMC2_PLB cell viability assay (AID 1919868); conditions: CellTiter-Glo ATP luminescence, 48 h; series mostly up to 45.8 µM;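 note: 100% = DMSO-only wells and 0% = media-only wells without cells; nearly all actives have a fitted effect of over 55% in size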
Summary of the method: as §1

[10] = Quantitative High-Throughput drug screen in 47 multiple myeloma cell lines against the NCATS MIPE library collection: RPMI8226_ATCC cell viability assay (AID 1919871); conditions: RPMI8226 myeloma viability, CellTiter-Glo ATP luminescence, 48 h; series mostly up to 45.8 µM; note: nearly all actives have a fitted effect of over 30% in size; note: potency is the fitted concentration of half-maximal effect
Summary of the method: as §1

[11] = Quantitative High-Throughput drug screen in 47 multiple myeloma cell lines against the NCATS MIPE library collection: OPM2_DSMZ cell viability assay (AID 1919872); conditions: OPM2 myeloma viability, CellTiter-Glo ATP luminescence, 48 h; series mostly up to 45.8 µM; note: nearly all actives have a fitted effect of over 30% in size; note: potency is the fitted concentration of half-maximal effect
Summary of the method: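 qHTS of the MIPE 4.0 collection: 500 myeloma cells/well, 48 h drug exposure at 37C in 5% CO2, then CellTiter-Glo for 5 min at room temperature before luminescence reading.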

[12] = Quantitative High-Throughput drug screen in 47 multiple myeloma cell lines against the NCATS MIPE library collection: MM1R_ATCC cell viability assay (AID 1918981); conditions: MM1R multiple myeloma cells, CellTiter-Glo viability, 48 h; series mostly up to 45.8 µM; note: nearly all actives have a fitted effect of over 35% in size; note: potency is the fitted concentration of half-maximal effect
Summary of the method: as §1

[13] = Quantitative High-Throughput drug screen in 47 multiple myeloma cell lines against the NCATS MIPE library collection: LP1_DSMZ cell viability assay (AID 1918982); conditions: LP1 myeloma viability, CellTiter-Glo ATP luminescence, 48 h; series mostly up to 45.8 µM; note: nearly all actives have a fitted effect of over 35% in size; note: potency is the fitted concentration of half-maximal effect
Summary of the method: as §1

[14] = Quantitative High-Throughput drug screen in 47 multiple myeloma cell lines against the NCATS MIPE library collection: OPM1_PLB cell viability assay (AID 1918989); conditions: CellTiter-Glo, 48 h; series mostly up to 45.8 µM;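 note: 100% = DMSO-only wells and 0% = media-only wells; nearly all actives have a fitted effect of over 40% in size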
Summary of the method: as §1

[15] = Quantitative High-Throughput drug screen in 47 multiple myeloma cell lines against the NCATS MIPE library collection: U266_ATCC cell viability assay (AID 1919864); conditions: U266 myeloma viability, CellTiter-Glo ATP luminescence, 48 h; series mostly up to 45.8 µM; note: nearly all actives have a fitted effect of over 35% in size; note: potency is the fitted concentration of half-maximal effect
Summary of the method: as §1

[16] = Quantitative High-Throughput drug screen in 47 multiple myeloma cell lines against the NCATS MIPE library collection: PE2_PLB cell viability assay (AID 1919869); conditions: PE2_PLB myeloma cells viability, ATP luminescence, 48 h; series mostly up to 45.8 µM
Summary of the method: as §1

[17] = Quantitative High-Throughput drug screen in 47 multiple myeloma cell lines against the NCATS MIPE library collection: PCM6_Riken cell viability assay (AID 1919870); conditions: CellTiter-Glo ATP, 48 h; series mostly up to 45.8 µM; note: nearly all actives have a fitted effect of over 30% in size; note: potency is the fitted concentration of half-maximal effect
Summary of the method: as §1

[18] = Quantitative High-Throughput drug screen in 47 multiple myeloma cell lines against the NCATS MIPE library collection: MM1S_ATCC cell viability assay (AID 1918980); conditions: MM1S myeloma viability, CellTiter-Glo ATP luminescence, 48 h; series mostly up to 45.8 µM; note: nearly all actives have a fitted effect of over 45% in size; note: potency is the fitted concentration of half-maximal effect
Summary of the method: as §1

[19] = Quantitative High-Throughput drug screen in 47 multiple myeloma cell lines against the NCATS MIPE library collection: XG6_PLB cell viability assay (AID 1919865); conditions: XG6 myeloma viability, CellTiter-Glo ATP luminescence, 48 h; series mostly up to 45.8 µM; note: nearly all actives have a fitted effect of over 40% in size; note: potency is the fitted concentration of half-maximal effect
Summary of the method: as §1

[20] = Quantitative High-Throughput drug screen in 47 multiple myeloma cell lines against the NCATS MIPE library collection: OCIMY5_PLB cell viability assay (AID 1918988); conditions: OCI-MY5 myeloma viability, ATP luminescence, 48 h; series mostly up to 45.8 µM;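 note: 100% = DMSO-treated wells and 0% = wells with media alone; nearly all actives have a fitted effect of over 65% in size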
Summary of the method: as §1

Cc1cc(O)c2c(c1)C(=O)c1cc(O)cc(O)c1C2=O
active: Potency [2] 10.5 µM | Potency [6] 20.9 µM | Potency [10] 23.5 µM
inactive: Potency [1] | Potency [3] | Potency [4] | Potency [5] | Potency [7] | Potency [8] | Potency [9] | Potency [11]

CC(C)[C@H](N)C(=O)OCCOCn1cnc2c(=O)[nH]c(N)nc21
active: Potency [2] 14.8 µM
inactive: Potency [1] | Potency [12] | Potency [13] | Potency [14] | Potency [15] | Potency [16] | Potency [17] | Potency [10] | Potency [11]

Cc1nc2n(c(=O)c1CCN1CCC(c3noc4cc(F)ccc34)CC1)CCCC2
active: Potency [8] 7.43 µM
inactive: Potency [18] | Potency [12] | Potency [13] | Potency [2] | Potency [4] | viability [6] 134% | Potency [19] | Potency [7] | Potency [16] | Potency [17] | Potency [10] | Potency [11]

CNC[C@H](O)c1ccc(O)c(O)c1
inactive: Potency [3] | Potency [7] | Potency [17]
active: Potency [18] 17.1 µM | Potency [12] 6.05 µM | Potency [13] 30.3 µM | Potency [2] 13.6 µM | Potency [4] 30.3 µM | Potency [6] 12.1 µM | Potency [15] 38.2 µM | Potency [10] 42.9 µM | Potency [11] 13.6 µM

CCC1=C(C)CN(C(=O)NCCc2ccc(S(=O)(=O)NC(=O)NC3CCC(C)CC3)cc2)C1=O (centres undefined)
inactive: Potency [18] | Potency [12] | Potency [13] | Potency [2] | Potency [3] | Potency [4] | Potency [20] | Potency [14] | Potency [15] | Potency [7] | Potency [8] | Potency [16] | Potency [17] | Potency [10] | Potency [11]

C=C(c1ccc(C(=O)O)cc1)c1cc2c(cc1C)C(C)(C)CCC2(C)C
inactive: Potency [1] | Potency [12] | Potency [13] | Potency [4] | Potency [15] | Potency [19] | Potency [17] | Potency [10] | Potency [11]

COC(=O)[C@H](Cc1ccccc1)NC(=O)[C@@H](N)CC(=O)O (H-Asp-Phe-OMe)
inactive: Potency [18] | Potency [12] | Potency [13] | Potency [2] | Potency [4] | Potency [5] | Potency [20] | Potency [15] | Potency [7] | Potency [16] | Potency [17] | Potency [11]
active: Potency [19] 14.8 µM

CC(S)C(=O)NCC(=O)O (centres undefined)
inactive: Potency [1] | Potency [12] | Potency [20] | viability [6] 132% | Potency [19] | Potency [7] | Potency [16] | Potency [17] | Potency [10] | Potency [11]

CC1=C(C(=O)O)N2C(=O)[C@@H](NC(=O)[C@H](N)C3=CCC=CC3)[C@H]2SC1
inactive: Potency [1] | Potency [12] | Potency [13] | Potency [20] | Potency [14] | viability [6] 126% | Potency [7] | Potency [16] | Potency [10] | Potency [11]

O=C1NC(=O)C(c2ccccc2[N+](=O)[O-])=C1Nc1ccc(O)c(Cl)c1
active: Potency [19] 6.62 µM | Potency [7] 8.33 µM | Potency [17] 18.7 µM
inactive: Potency [1] | Potency [13] | Potency [3] | viability [6] 110% | Potency [15] | Potency [9] | Potency [11]

O=C(OC1C[C@H]2CC[C@@H](C1)[N+]21CCCC1)C(O)(c1ccccc1)c1ccccc1 (some centres undefined)
inactive: Potency [18] | Potency [12] | Potency [13] | Potency [2] | Potency [3] | Potency [5] | Potency [20] | Potency [14] | viability [6] 138% | Potency [19] | Potency [7] | Potency [9] | Potency [16] | Potency [17] | Potency [10] | Potency [11]

CCOC(=O)C1=C(O)C(=O)N(Cc2ccccc2)C1
inactive: Potency [1] | Potency [2] | Potency [14] | viability [6] 107% | Potency [15] | Potency [19] | Potency [7] | Potency [16] | Potency [17] | Potency [11]
active: Potency [10] 13.2 µM

Nc1nc(OCc2ccccc2)c2[nH]cnc2n1
active: Potency [18] 14.8 µM | Potency [19] 16.6 µM | Potency [7] 13.2 µM | Potency [8] 7.43 µM
inactive: Potency [12] | Potency [13] | Potency [2] | viability [6] 128% | Potency [10] | Potency [11]

CCOC(=O)C1=C[C@@H](OC(CC)CC)[C@H](NC(C)=O)[C@@H](N)C1
inactive: Potency [1] | Potency [12] | Potency [13] | Potency [2] | Potency [14] | viability [6] 108% | Potency [19] | Potency [7] | Potency [8] | Potency [16] | Potency [17] | Potency [10] | Potency [11]

Cc1ccc(C)c(OCCCC(C)(C)C(=O)O)c1
active: Potency [5] 18.7 µM | Potency [7] 16.6 µM | Potency [8] 7.43 µM | Potency [17] 8.33 µM
inactive: Potency [1] | Potency [13] | Potency [4] | viability [6] 118% | Potency [10] | Potency [11]

NS(=O)(=O)c1cc(C(=O)O)c(NCc2ccco2)cc1Cl
inactive: Potency [1] | Potency [12] | Potency [13] | Potency [3] | Potency [14] | Potency [19] | Potency [7] | Potency [16] | Potency [17] | Potency [10] | Potency [11]
